Growth data for seven compounds are collected here from PubChem BioAssay (NCI).

Test systems include NCI-H23 lung; NCI-H226 lung; NCI-H322M lung; HOP-62 NSCLC; NCI-H460 lung; HOP-92 NSCLC; NCI-H522 lung; A549/ATCC NSCLC; 786-0 renal; DU-145 prostate; K-562 leukemia; MALME-3M melanoma; MDA-MB-231 breast; RXF 393 renal; SF-268 CNS; SF-295 CNS; SF-539 CNS; UACC-257 melanoma; M14 melanoma; COLO 205 colon.
Common to all, as to assay: NCI-60 one-dose screen, 48 h (100 = growth as untreated, 0 = no growth, -100 = all killed)
Holding throughout (settings): 10 µM unless noted

Compounds without any hit were thinned out: in the full panel of roughly 83,000, 20% have a hit.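 Percent growth is the endpoint: 0 to 100 indicates growth inhibition (40 means 60% inhibition), 0 means no net growth, and negative values indicate cell death.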 Unmarked numbers belong to inactive results. Activity calls are given as the source filed them. How the source made its calls: active means growth percent below 10; inactive means the rest.

For the compound `C=C(C)[C@@H]1CC[C@]2(C(=O)O)CC[C@]3(C)[C@H](CC[C@@H]4[C@@]5(C)C[C@@H](CC#Cc6ccc(Br)cc6)C(=O)C(C)(C)[C@@H]5CC[C@]43C)[C@@H]12`, the growth with NCI-H23 lung was 31.2%; in the experiment with NCI-H226 lung, 17.3%; in the experiment with NCI-H322M lung, 65.7%; in the experiment on HOP-62 NSCLC, 52.3%; in the experiment on NCI-H460 lung, 42.3%; in the experiment with HOP-92 NSCLC it was 65.8%. The growth in the experiment with NCI-H522 lung is 17.3%; with A549/ATCC NSCLC it was 33.1%; in the experiment on 786-0 renal, 63.1%; in the experiment on DU-145 prostate it was 40%; in the experiment with K-562 leukemia it was 42.8%; with MALME-3M melanoma, -19.9% (active). The growth was 0.351% (active) with MDA-MB-231 breast; 52.6% in the experiment on RXF 393 renal; 72.1% in the experiment on SF-268 CNS; 58.9% in the experiment with SF-295 CNS; 61.1% in the experiment on SF-539 CNS; 52.7% with UACC-257 melanoma. Also, the growth with M14 melanoma is 5.57% (active).

Regarding `COc1ccc(C2CC(n3nnnc3-c3ccccc3)=NN2)cc1` (stereo not drawn), the growth with NCI-H23 lung is 82%; with NCI-H226 lung it was 75.1%; with NCI-H322M lung, 69.9%; with HOP-62 NSCLC, 78.4%; with NCI-H460 lung, 71.2%; with HOP-92 NSCLC it was 80.1%. In addition, the growth with NCI-H522 lung was 47.1%; in the experiment with A549/ATCC NSCLC, 60.2%; with COLO 205 colon, 91.8%; in the experiment with DU-145 prostate, 70.5%; with K-562 leukemia, 15.6%; in the experiment with MALME-3M melanoma it was 73.9%. Moreover, the growth was 40.2% with MDA-MB-231 breast; 102% with RXF 393 renal; 75.4% in the experiment with SF-268 CNS; 27.2% in the experiment with SF-295 CNS; 37.9% with SF-539 CNS; 101% in the experiment on UACC-257 melanoma. Besides, the growth with M14 melanoma is 35.4%.

With `COc1ccc(Nn2c(SCC(=O)Nc3nc(-c4ccc(Cl)cc4)cs3)nc(C)c2C)cc1`, the growth with NCI-H23 lung is 31.9%; in the experiment with NCI-H226 lung it was 60.5%; with NCI-H322M lung, 112%; with HOP-62 NSCLC it was 100%; in the experiment with NCI-H460 lung, 39.3%; with HOP-92 NSCLC, 38.6%. Moreover, the growth was 66.2% in the experiment with NCI-H522 lung; 44% in the experiment on A549/ATCC NSCLC; 59.5% with 786-0 renal; 79.6% with DU-145 prostate; 26.9% in the experiment with K-562 leukemia; 99.1% in the experiment with MALME-3M melanoma. The growth is 79.7% in the experiment with MDA-MB-231 breast; 66.1% in the experiment with SF-268 CNS; 43.9% in the experiment with SF-295 CNS; 79.1% in the experiment on SF-539 CNS; 48.9% with UACC-257 melanoma; 62.5% in the experiment with M14 melanoma.

Turning to `NC(=O)c1cccc(-c2ccccc2N2CCCCC2)c1`, the growth in the experiment with NCI-H23 lung was 103%; in the experiment with NCI-H226 lung it was 98.9%; in the experiment with NCI-H322M lung, 91%; with HOP-62 NSCLC, 99.5%; in the experiment on NCI-H460 lung it was 108%; with HOP-92 NSCLC it was 103%. In addition, the growth is 85.7% in the experiment with NCI-H522 lung; 99.1% in the experiment on A549/ATCC NSCLC; 85.3% in the experiment on 786-0 renal; 99.8% in the experiment on DU-145 prostate; 85.1% in the experiment with K-562 leukemia; 80.8% with MALME-3M melanoma. The growth in the experiment on MDA-MB-231 breast was 100%; with SF-268 CNS, 94%; in the experiment with SF-295 CNS it was 89.4%; in the experiment on SF-539 CNS it was 97.8%; in the experiment with UACC-257 melanoma, 99.3%; in the experiment with M14 melanoma, 94.6%.

With `CCCCCCCCCCCCCCCC(=O)OC[C@@]1(O)C[C@@]23CC[C@@H]4C(C)(C)[C@H](O)CC[C@@]4(C)[C@@H]2CC[C@H]1C3`, the growth in the experiment on NCI-H23 lung is 98%; in the experiment with NCI-H226 lung, 99.2%; in the experiment on NCI-H322M lung, 114%; with HOP-62 NSCLC, 101%; in the experiment on NCI-H460 lung it was 107%; with HOP-92 NSCLC, 113%. For the same compound, the growth with NCI-H522 lung is 91.2%; in the experiment with A549/ATCC NSCLC, 104%; in the experiment on 786-0 renal it was 0.227% (active); in the experiment on DU-145 prostate it was 108%; in the experiment on K-562 leukemia it was 98%; in the experiment with MALME-3M melanoma, 114%. Also, the growth with MDA-MB-231 breast is 110%; in the experiment on SF-268 CNS, 101%; with SF-295 CNS, 112%; with SF-539 CNS, 97.8%; with UACC-257 melanoma it was 110%; in the experiment on M14 melanoma it was -30.4% (active).

For `COc1ccc(C(=O)c2cc3c(N)c(C(=O)Nc4ccc(Br)cc4)sc3nc2C)cc1`, the growth with NCI-H23 lung was 82.7%; in the experiment on NCI-H226 lung, 38.5%; with NCI-H322M lung, 78.9%; in the experiment on HOP-62 NSCLC, 21.2%; with NCI-H460 lung it was 50%; with HOP-92 NSCLC it was 66.1%. Further, the growth was 39.6% in the experiment on NCI-H522 lung; 79.5% with A549/ATCC NSCLC; 58.2% in the experiment on 786-0 renal; 79.5% with DU-145 prostate; 71.5% in the experiment on K-562 leukemia; 54.3% in the experiment on MALME-3M melanoma. Moreover, the growth in the experiment with MDA-MB-231 breast is 66%; in the experiment on SF-268 CNS, 50.2%; in the experiment on SF-295 CNS it was 86.6%; with SF-539 CNS it was 66.2%; in the experiment with UACC-257 melanoma it was 79.8%; in the experiment on M14 melanoma it was 74.1%.

As to `COc1cc(NCCCN(CC(C)C)C2CCCC2)c2ncccc2c1`, the growth with NCI-H23 lung is 62.5%; in the experiment on NCI-H226 lung, 58.3%; in the experiment on NCI-H322M lung, 101%; in the experiment with HOP-62 NSCLC, 82.9%; with NCI-H460 lung, 54.8%; in the experiment on HOP-92 NSCLC it was 59.5%. The growth in the experiment on NCI-H522 lung is 60%; in the experiment with A549/ATCC NSCLC, 79%; in the experiment with 786-0 renal, 58.2%; in the experiment on DU-145 prostate, 83.4%; in the experiment with K-562 leukemia it was 39.2%; with MALME-3M melanoma, 92.1%. Further, the growth in the experiment on MDA-MB-231 breast is 74.8%; with SF-268 CNS, 87.5%; with SF-295 CNS it was 87.4%; with SF-539 CNS, 88.8%; with UACC-257 melanoma it was 89.4%; in the experiment with M14 melanoma it was 85.7%.
